Bioassay records (PubChem BioAssay)
Only some compounds are listed: those with a hit (about 2.2% of all), similar ones and a draw of the others.
Ba/F3 V617F tox = reduced viability of JAK2V617F-dependent Ba/F3 cells, primary screen, JAK2V617F inhibitor project, cell-based, Ba/F3 EpoR-JAK2V617F, luminescence; ATP luminescence; inhibition, % at 5.6 µM; 220,000 tested, 1.1% active;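 active = inhibition above the campaign mean plus 3 SD over all tested compounds, cut at about 24% in these data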;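 also: cytokine-independent growth of Ba/F3 cells driven by EpoR plus mutant JAK2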
KLF5 inhibitor = KLF5 expression inhibitors, primary screen, DLD-1 cells, luminescence; DLD-1 KLF5 promoter-luciferase reporter; inhibition, % at 5 µM; 290,000 tested, 0.23% active;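 active = inhibition above a per-plate limit of that plate's mean compound inhibition plus 3 SD, cut at about 60% in these data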;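 also: higher means less KLF5 promoter-driven luciferase light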
APP 5UTR inh = inhibitors of APP translation via 5'UTR reporter, primary screen, APP 5'UTR luciferase, SH-SY5Y cells | 190,000 tested, 0.82% active | inhibition, % at 2 µM | SH-SY5Y APP 5'UTR-luciferase reporter, luminescence;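 active = inhibition above a set limit, derived from the sample mean plus 3 SD, cut at about 45% in these data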
IEC-6 cytotox = cytotoxicity in IEC-6 intestinal epithelial cells, primary screen, cytotoxicity control for KLF5 inhibitor project, cell-based, luminescence | IEC-6 cytotoxicity, luminescence viability | inhibition, % at 5 µM | 290,000 tested, 0.78% active | AID 1825, 2009
aSyn UTR inh = MLPCN primary screen, SNCA 5' untranslated region; AID 1813, 2009; 300,000 tested, 0.82% active; inhibition, % (tested at 7.5 µM); alpha-synuclein 5'UTR reporter, inhibitor activity; in the data active = inhibition above about 60%;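 also: H4 neuroglioblastoma cells stably carrying SNCA 5'UTR luciferase fusion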
BaF3 parental = parental Ba/F3 cell viability inhibition, counter-screen for JAK2V617F inhibitor project, murine pro-B, CellTiter-Glo luminescence; CellTiter-Glo ATP luminescence; 220,000 tested, 1.1% active; inhibition, % at 5.6 µM;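 active = inhibition above a per-campaign cutoff, the mean inhibition of all tested compounds plus 3 SD, cut at about 27% in these data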
IEC-6 tox confirm = cytotoxic compounds in IEC-6 epithelial cells, confirmation, cytotoxicity control, cell-based, luminescence | shares compounds with IEC-6 cytotox | IEC-6 rat intestinal epithelial viability | inhibition, % at 5 µM | 1,900 tested, 63% active
A number is an active result. Rule as the data show it, unless noted: active = inhibition above about 22%; inactive = the rest.

What do the screens show for `O=C(Nc1ccc(Cc2ccncc2)cc1)c1ccc([N+](=O)[O-])o1`?
KLF5 inhibitor: inactive; IEC-6 cytotox: 51; aSyn UTR inh: inactive; IEC-6 tox confirm: inactive

How did CCN1/C(=C\c2ccc3cc(C)ccc3[n+]2CC)Sc2cc(C)c(C)cc21 do in these assays?
Ba/F3 V617F tox: 100; KLF5 inhibitor: inactive; APP 5UTR inh: inactive; IEC-6 cytotox: 37; aSyn UTR inh: inactive; BaF3 parental: 71; IEC-6 tox confirm: 28

What do the screens show for `O=C(NC1CCN(Cc2ccccc2)CC1)c1cccc(S(=O)(=O)Nc2ccc(Br)cc2)c1`?
aSyn UTR inh: inactive

What do the screens show for `CCOc1ccc(C(=O)N/N=C(\c2ccccc2)c2ccccn2)cc1`?
Ba/F3 V617F tox: 86; KLF5 inhibitor: inactive; APP 5UTR inh: 72; IEC-6 cytotox: 26; aSyn UTR inh: inactive; BaF3 parental: 80; IEC-6 tox confirm: 68

Results for CSc1nnc2c3ccccc3n(CCc3ccccc3)c2n1 ?
Ba/F3 V617F tox: inactive; KLF5 inhibitor: inactive; APP 5UTR inh: inactive; IEC-6 cytotox: 46; aSyn UTR inh: inactive; BaF3 parental: inactive; IEC-6 tox confirm: 42

Results for O=C(Nc1ccc(Cl)cc1C(F)(F)F)c1ccc(Cl)cc1 ?
Ba/F3 V617F tox: inactive; KLF5 inhibitor: inactive; APP 5UTR inh: inactive; IEC-6 cytotox: inactive; aSyn UTR inh: inactive; BaF3 parental: inactive

How did O=C(NC1CCCCC1)N1CCC(n2c(=O)[nH]c3ccccc32)CC1 do in these assays?
APP 5UTR inh: inactive; aSyn UTR inh: inactive

How did Cc1ccc(C)c(C(C)NC(=O)c2ccncc2)c1 (configuration not stated) do in these assays?
KLF5 inhibitor: inactive; IEC-6 cytotox: inactive; aSyn UTR inh: inactive

Results for COc1ccc(-c2nc(N)n(C(=O)c3ccco3)n2)cc1 ?
Ba/F3 V617F tox: inactive; KLF5 inhibitor: inactive; APP 5UTR inh: inactive; IEC-6 cytotox: inactive; aSyn UTR inh: inactive; BaF3 parental: inactive

How did Cc1cc2nnc(SCC(=O)NCc3cccs3)n2c2ccccc12 do in these assays?
Ba/F3 V617F tox: 31.0; KLF5 inhibitor: inactive; APP 5UTR inh: inactive; IEC-6 cytotox: 33.9; aSyn UTR inh: inactive; BaF3 parental: 39.8; IEC-6 tox confirm: 24.3

Results for CCOc1ccc(S(=O)(=O)n2cc(F)c(=O)[nH]c2=O)cc1 ?
Ba/F3 V617F tox: 43.9; KLF5 inhibitor: inactive; APP 5UTR inh: inactive; IEC-6 cytotox: 85.8; aSyn UTR inh: inactive; BaF3 parental: 59.8; IEC-6 tox confirm: inactive

Results for Nc1sc(-c2ccccc2)cc1-c1n[nH]c(=S)n1C1CCCCC1 ?
Ba/F3 V617F tox: 89; KLF5 inhibitor: inactive; IEC-6 cytotox: 54; aSyn UTR inh: inactive; BaF3 parental: 57; IEC-6 tox confirm: 48

What do the screens show for `CCC(=O)c1ccc(OCC(=O)Nc2nc(-c3cccnc3)cs2)cc1`?
aSyn UTR inh: inactive

Results for CCCOc1ccc(NC(N)=O)cc1OCCC ?
Ba/F3 V617F tox: inactive; KLF5 inhibitor: inactive; APP 5UTR inh: inactive; IEC-6 cytotox: inactive; aSyn UTR inh: inactive; BaF3 parental: inactive

What do the screens show for `CCN1/C(=C/c2ccc3cc(C)cc(C)c3[n+]2CC)Sc2cc(C)ccc21`?
Ba/F3 V617F tox: 101; KLF5 inhibitor: inactive; APP 5UTR inh: 61; IEC-6 cytotox: 43; BaF3 parental: 86; IEC-6 tox confirm: 37

What do the screens show for `COc1ccc(N2CC(O)(c3ccc(F)cc3)[N+]3=C2CCCC3)cc1` (configuration not stated)?
Ba/F3 V617F tox: inactive; KLF5 inhibitor: inactive; APP 5UTR inh: inactive; IEC-6 cytotox: inactive; aSyn UTR inh: inactive; BaF3 parental: inactive

Results for COc1ccc(CNC(=O)c2nc(S(=O)(=O)Cc3ccccc3)ncc2Cl)cc1 ?
KLF5 inhibitor: inactive; IEC-6 cytotox: 50; aSyn UTR inh: inconclusive; IEC-6 tox confirm: 22

What do the screens show for `CCN(CC)c1ccc(/C=C/c2ccc3ccc(OC)cc3[n+]2CC)cc1`?
KLF5 inhibitor: inactive; IEC-6 cytotox: 48; aSyn UTR inh: inactive; IEC-6 tox confirm: 31

What do the screens show for `CCCCC(=O)Nc1cccc(NC(=S)NC(=O)COc2ccccc2Cl)c1`?
Ba/F3 V617F tox: inactive; KLF5 inhibitor: inactive; APP 5UTR inh: inactive; IEC-6 cytotox: inactive; aSyn UTR inh: inactive; BaF3 parental: inactive

Results for CCOC(=O)C1CCN(C(=O)COc2cc(C)c(Br)cc2C)CC1 ?
Ba/F3 V617F tox: inactive; KLF5 inhibitor: inactive; APP 5UTR inh: inactive; IEC-6 cytotox: inactive; aSyn UTR inh: inactive; BaF3 parental: inactive

What do the screens show for `CS(=O)(=O)c1ncc(Cl)c(C(=O)Nc2ccc3ccccc3c2)n1`?
Ba/F3 V617F tox: 83; KLF5 inhibitor: inactive; APP 5UTR inh: 96; IEC-6 cytotox: 24; aSyn UTR inh: inactive; BaF3 parental: 52; IEC-6 tox confirm: inactive

How did CCC(NC(=O)Nc1nnc(C(F)(F)F)s1)(C(F)(F)F)C(F)(F)F do in these assays?
Ba/F3 V617F tox: 98; KLF5 inhibitor: inactive; APP 5UTR inh: inactive; IEC-6 cytotox: 26; aSyn UTR inh: 109; BaF3 parental: 89; IEC-6 tox confirm: 92

Results for COc1ccc(C(=O)Nc2ccc(Cn3ccnc3)cc2)cc1OC ?
KLF5 inhibitor: inactive; IEC-6 cytotox: inactive; aSyn UTR inh: inactive

Results for Cc1ccc(-n2nnnc2Sc2ccc(S(=O)(=O)NCCN(C)C)cc2[N+](=O)[O-])cc1 ?
Ba/F3 V617F tox: 96; KLF5 inhibitor: inactive; APP 5UTR inh: inactive; IEC-6 cytotox: 28; aSyn UTR inh: inactive; BaF3 parental: 68; IEC-6 tox confirm: 47

What do the screens show for `Cc1nn(C(C)C(=O)NC2CCC(C)CC2)c(=O)c2nn(-c3ccccc3)c(C)c12` (configuration not stated)?
KLF5 inhibitor: inactive; IEC-6 cytotox: inactive; aSyn UTR inh: inactive

How did COc1cccc(NC(=O)Nc2nc(-c3ccc(OC)c(OC)c3)cs2)c1 do in these assays?
KLF5 inhibitor: inactive; IEC-6 cytotox: 24; aSyn UTR inh: inactive; IEC-6 tox confirm: inactive

What do the screens show for `CCOC(=O)c1[nH]c2c(c1C)C(=O)CC(c1ccc(F)cc1)C2` (configuration not stated)?
Ba/F3 V617F tox: 56.0; KLF5 inhibitor: inactive; APP 5UTR inh: 92.5; IEC-6 cytotox: 42.2; aSyn UTR inh: inconclusive; BaF3 parental: 56.0; IEC-6 tox confirm: 59.7

Results for Cc1c(S(=O)(=O)NC2CCCCC2)c(=O)n(C)c(=O)n1C ?
aSyn UTR inh: inactive

Results for CCN1/C(=C/c2ccc3cccc(C)c3[n+]2CC)Sc2ccccc21 ?
Ba/F3 V617F tox: 98; KLF5 inhibitor: inactive; APP 5UTR inh: inactive; IEC-6 cytotox: 32; aSyn UTR inh: inactive; BaF3 parental: 89; IEC-6 tox confirm: 36

How did Cc1ccc(NS(=O)(=O)c2ccc(-c3cnc(C4CC4)o3)cc2)c(C)c1 do in these assays?
KLF5 inhibitor: inactive; IEC-6 cytotox: 78; aSyn UTR inh: 77; IEC-6 tox confirm: 55

How did Nc1nonc1-n1nnc(C(=O)N/N=C/c2ccc(O)cc2)c1CN1CCCCCC1 do in these assays?
aSyn UTR inh: inactive

What do the screens show for `N#C/C(=C/c1ccc(N2CCCCCC2)o1)c1ccc(Cl)cc1`?
Ba/F3 V617F tox: inactive; KLF5 inhibitor: inactive; APP 5UTR inh: inactive; IEC-6 cytotox: inactive; aSyn UTR inh: inactive; BaF3 parental: inactive
